# Assays:
# [1] = target: Sphingosine kinase 1 (Homo sapiens) (UniProt Q9NYA1); conditions: at 1 µM;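 further: mean SPHK1 inhibition value reported from the GSK PKIS kinase panel screen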
# [2] = target: T1, Sphingosine kinase 2 (Homo sapiens) (UniProt Q9NRA0); conditions: at 0.1 µM
# T1 sequence (whole entry): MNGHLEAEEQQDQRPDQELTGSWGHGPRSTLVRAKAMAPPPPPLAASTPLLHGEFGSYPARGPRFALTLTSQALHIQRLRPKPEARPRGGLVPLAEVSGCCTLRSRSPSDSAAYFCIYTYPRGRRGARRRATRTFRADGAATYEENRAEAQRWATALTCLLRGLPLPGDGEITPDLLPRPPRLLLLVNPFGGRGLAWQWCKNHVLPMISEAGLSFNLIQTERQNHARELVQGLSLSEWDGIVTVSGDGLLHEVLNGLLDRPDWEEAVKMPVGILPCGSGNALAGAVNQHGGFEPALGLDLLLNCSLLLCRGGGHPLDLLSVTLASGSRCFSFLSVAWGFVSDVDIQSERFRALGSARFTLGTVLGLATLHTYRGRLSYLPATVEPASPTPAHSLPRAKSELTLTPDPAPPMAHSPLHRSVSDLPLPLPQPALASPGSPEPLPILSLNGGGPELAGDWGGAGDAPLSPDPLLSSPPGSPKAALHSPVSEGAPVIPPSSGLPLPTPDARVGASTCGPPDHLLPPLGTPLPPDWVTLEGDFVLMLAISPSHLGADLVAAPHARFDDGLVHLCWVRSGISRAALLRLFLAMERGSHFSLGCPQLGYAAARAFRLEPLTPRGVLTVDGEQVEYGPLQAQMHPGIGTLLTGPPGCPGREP
# [3] = target: T1, Sphingosine kinase 2 (Homo sapiens); conditions: at 1 µM
# [4] = target: Casein kinase II subunit alpha (Homo sapiens) (UniProt P68400); conditions: at 0.1 µM
# Sequence of Casein kinase II subunit alpha (Homo sapiens) (P68400 whole entry, looked up): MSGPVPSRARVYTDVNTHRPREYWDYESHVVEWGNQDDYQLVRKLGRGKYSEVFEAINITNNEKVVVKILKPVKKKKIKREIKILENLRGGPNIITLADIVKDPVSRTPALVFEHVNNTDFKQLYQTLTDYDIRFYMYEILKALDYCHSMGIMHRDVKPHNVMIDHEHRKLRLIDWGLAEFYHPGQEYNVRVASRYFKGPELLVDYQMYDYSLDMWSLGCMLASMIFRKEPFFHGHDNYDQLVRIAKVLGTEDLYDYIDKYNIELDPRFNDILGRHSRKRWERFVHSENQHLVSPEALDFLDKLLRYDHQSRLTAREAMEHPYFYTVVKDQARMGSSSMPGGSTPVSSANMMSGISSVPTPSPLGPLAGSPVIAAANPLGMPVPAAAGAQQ
# [5] = target: Casein kinase II subunit alpha (Homo sapiens) (UniProt P68400); conditions: at 1 µM
# [6] = target: T2, Inhibitor of nuclear factor kappa-B kinase subunit alpha (Homo sapiens) (UniProt O15111); conditions: at 0.1 µM
# T2 sequence (whole entry): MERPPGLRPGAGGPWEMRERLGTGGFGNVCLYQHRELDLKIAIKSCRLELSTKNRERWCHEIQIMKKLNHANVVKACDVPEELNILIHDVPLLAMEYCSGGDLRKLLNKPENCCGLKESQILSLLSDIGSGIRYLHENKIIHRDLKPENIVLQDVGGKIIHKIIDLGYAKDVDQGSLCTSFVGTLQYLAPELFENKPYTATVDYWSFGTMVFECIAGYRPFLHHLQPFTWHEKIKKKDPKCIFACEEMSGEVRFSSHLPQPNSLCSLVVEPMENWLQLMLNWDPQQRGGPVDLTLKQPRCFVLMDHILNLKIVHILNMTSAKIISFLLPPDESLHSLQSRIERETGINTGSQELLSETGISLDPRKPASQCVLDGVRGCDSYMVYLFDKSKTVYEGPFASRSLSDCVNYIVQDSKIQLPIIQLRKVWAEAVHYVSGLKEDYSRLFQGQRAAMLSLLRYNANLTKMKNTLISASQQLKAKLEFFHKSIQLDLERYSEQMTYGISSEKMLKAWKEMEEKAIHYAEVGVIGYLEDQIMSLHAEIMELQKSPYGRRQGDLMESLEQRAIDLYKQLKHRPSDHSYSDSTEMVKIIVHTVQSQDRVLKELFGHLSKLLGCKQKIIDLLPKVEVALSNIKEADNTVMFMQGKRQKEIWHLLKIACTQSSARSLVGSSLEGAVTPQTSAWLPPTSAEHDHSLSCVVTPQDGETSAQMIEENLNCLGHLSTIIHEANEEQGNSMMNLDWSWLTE
# [7] = target: T2, Inhibitor of nuclear factor kappa-B kinase subunit alpha (Homo sapiens); conditions: at 1 µM
# [8] = target: T3, Inhibitor of nuclear factor kappa-B kinase subunit beta (Homo sapiens) (UniProt O14920); conditions: at 0.1 µM
# T3 sequence (whole entry): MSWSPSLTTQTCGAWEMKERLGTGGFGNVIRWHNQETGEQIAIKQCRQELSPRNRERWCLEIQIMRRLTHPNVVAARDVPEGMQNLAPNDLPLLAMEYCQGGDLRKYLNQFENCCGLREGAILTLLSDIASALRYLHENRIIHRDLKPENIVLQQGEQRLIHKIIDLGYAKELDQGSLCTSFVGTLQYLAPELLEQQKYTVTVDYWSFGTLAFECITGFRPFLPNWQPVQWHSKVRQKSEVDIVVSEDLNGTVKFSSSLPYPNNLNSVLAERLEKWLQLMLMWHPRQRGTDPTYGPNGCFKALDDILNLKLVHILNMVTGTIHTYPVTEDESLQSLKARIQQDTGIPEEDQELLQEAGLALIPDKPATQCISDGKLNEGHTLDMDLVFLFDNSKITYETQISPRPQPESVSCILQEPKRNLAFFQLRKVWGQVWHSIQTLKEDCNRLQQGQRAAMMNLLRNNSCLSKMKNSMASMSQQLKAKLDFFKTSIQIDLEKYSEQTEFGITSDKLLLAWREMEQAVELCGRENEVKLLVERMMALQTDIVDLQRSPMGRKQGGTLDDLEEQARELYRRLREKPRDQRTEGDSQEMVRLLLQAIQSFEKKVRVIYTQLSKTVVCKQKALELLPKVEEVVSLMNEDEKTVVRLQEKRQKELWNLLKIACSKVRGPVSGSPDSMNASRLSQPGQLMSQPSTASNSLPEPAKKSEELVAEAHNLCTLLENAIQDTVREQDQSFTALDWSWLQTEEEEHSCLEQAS
# [9] = target: T3, Inhibitor of nuclear factor kappa-B kinase subunit beta (Homo sapiens); conditions: at 1 µM
# [10] = target: T4, Inhibitor of nuclear factor kappa-B kinase subunit epsilon (Homo sapiens) (UniProt Q14164); conditions: at 0.1 µM
# T4 sequence (whole entry): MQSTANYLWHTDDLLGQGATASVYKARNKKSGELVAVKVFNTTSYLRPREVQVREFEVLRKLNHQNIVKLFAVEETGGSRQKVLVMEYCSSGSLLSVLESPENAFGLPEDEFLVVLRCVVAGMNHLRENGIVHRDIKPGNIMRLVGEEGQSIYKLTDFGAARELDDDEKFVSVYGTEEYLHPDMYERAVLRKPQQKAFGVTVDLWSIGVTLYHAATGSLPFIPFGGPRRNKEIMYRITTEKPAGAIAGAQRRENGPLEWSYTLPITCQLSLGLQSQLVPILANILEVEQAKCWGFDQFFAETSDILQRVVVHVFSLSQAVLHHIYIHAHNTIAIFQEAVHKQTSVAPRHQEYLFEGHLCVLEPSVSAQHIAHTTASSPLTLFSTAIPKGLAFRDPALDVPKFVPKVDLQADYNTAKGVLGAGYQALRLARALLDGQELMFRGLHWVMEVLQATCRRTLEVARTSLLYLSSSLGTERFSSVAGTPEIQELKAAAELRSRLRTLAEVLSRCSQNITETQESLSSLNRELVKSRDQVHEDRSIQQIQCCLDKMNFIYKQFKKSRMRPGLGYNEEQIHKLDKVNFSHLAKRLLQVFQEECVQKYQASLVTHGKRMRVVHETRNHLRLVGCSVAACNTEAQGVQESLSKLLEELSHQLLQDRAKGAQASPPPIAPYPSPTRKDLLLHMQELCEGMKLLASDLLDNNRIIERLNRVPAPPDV
# [11] = target: T4, Inhibitor of nuclear factor kappa-B kinase subunit epsilon (Homo sapiens); conditions: at 1 µM
# [12] = target: T5, Serine/threonine-protein kinase Nek1 (Homo sapiens) (UniProt Q96PY6); conditions: at 0.1 µM
# T5 sequence (whole entry): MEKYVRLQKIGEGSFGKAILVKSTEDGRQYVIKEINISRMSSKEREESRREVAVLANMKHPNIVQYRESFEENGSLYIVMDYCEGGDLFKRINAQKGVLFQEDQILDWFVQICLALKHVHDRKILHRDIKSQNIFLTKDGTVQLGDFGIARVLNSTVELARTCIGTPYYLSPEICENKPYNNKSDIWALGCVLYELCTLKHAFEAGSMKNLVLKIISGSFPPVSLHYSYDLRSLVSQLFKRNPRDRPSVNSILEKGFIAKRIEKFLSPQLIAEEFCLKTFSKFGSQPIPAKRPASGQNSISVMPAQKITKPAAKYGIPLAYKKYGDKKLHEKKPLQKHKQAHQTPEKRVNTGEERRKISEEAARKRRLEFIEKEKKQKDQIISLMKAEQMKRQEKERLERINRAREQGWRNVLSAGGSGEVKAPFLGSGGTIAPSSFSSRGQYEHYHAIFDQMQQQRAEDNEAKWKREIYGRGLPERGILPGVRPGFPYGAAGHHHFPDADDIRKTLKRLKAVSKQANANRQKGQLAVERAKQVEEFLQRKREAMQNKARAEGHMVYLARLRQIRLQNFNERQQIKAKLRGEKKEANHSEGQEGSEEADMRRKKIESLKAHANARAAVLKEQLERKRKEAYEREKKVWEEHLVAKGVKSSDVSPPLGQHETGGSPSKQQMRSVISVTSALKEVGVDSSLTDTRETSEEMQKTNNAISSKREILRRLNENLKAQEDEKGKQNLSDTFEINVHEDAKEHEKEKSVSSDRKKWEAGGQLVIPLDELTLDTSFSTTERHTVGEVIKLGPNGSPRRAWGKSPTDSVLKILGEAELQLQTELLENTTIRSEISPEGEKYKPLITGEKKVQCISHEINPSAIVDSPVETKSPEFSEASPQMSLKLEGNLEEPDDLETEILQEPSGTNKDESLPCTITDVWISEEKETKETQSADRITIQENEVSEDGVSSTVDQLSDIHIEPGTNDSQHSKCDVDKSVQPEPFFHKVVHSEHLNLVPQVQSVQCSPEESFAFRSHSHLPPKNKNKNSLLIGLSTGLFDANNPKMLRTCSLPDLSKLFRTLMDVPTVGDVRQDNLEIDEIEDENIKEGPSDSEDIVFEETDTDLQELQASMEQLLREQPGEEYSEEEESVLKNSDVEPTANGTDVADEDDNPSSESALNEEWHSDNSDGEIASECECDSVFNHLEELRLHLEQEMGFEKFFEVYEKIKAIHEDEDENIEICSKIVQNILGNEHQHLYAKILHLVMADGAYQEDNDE
# [13] = target: T5, Serine/threonine-protein kinase Nek1 (Homo sapiens); conditions: at 1 µM
# [14] = target: T6, Serine/threonine-protein kinase Nek2 (Homo sapiens) (UniProt P51955); conditions: at 0.1 µM
# T6 sequence (whole entry): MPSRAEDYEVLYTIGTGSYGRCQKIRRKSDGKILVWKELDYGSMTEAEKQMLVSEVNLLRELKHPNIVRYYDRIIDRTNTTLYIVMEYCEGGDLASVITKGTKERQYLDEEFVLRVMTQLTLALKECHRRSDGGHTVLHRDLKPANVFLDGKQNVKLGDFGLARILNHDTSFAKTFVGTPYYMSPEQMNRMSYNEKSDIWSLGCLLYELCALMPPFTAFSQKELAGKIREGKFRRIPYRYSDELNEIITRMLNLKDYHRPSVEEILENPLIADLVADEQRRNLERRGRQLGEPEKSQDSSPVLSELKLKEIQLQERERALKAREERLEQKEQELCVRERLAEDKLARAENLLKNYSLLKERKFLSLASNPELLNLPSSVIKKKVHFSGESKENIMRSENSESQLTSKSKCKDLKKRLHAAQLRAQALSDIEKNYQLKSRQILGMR
# [15] = target: T6, Serine/threonine-protein kinase Nek2 (Homo sapiens); conditions: at 1 µM
# [16] = target: Serine/threonine-protein kinase Nek6 (Homo sapiens) (UniProt Q9HC98); conditions: at 0.1 µM
# Sequence of Serine/threonine-protein kinase Nek6 (Homo sapiens) (Q9HC98 whole entry): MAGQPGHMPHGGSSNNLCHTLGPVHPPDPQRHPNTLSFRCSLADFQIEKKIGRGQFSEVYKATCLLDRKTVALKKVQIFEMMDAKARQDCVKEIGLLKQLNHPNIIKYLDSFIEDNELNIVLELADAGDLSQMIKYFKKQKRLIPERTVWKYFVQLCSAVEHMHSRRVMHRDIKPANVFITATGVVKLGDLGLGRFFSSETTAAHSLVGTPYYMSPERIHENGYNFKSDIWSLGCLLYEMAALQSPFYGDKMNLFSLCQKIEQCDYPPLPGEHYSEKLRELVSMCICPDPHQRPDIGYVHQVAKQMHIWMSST
# [17] = target: Serine/threonine-protein kinase Nek6 (Homo sapiens) (UniProt Q9HC98); conditions: at 1 µM
# [18] = target: Serine/threonine-protein kinase Nek7 (Homo sapiens) (UniProt Q8TDX7); conditions: at 0.1 µM
# Sequence of Serine/threonine-protein kinase Nek7 (Homo sapiens) (Q8TDX7 whole entry, looked up): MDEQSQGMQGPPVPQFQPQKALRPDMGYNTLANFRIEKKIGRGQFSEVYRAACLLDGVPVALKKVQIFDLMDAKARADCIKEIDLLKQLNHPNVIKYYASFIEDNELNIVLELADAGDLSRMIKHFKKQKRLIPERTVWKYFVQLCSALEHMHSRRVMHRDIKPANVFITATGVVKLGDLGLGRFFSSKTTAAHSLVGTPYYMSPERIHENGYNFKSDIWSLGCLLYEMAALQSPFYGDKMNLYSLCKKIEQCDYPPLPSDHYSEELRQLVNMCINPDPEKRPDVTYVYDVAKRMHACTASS
# [19] = target: Serine/threonine-protein kinase Nek7 (Homo sapiens) (UniProt Q8TDX7); conditions: at 1 µM
# [20] = target: T7, Serine/threonine-protein kinase Nek9 (Homo sapiens) (UniProt Q8TD19); conditions: at 0.1 µM;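 further: reported value is the mean percent inhibition of NEK9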
# T7 sequence (whole entry): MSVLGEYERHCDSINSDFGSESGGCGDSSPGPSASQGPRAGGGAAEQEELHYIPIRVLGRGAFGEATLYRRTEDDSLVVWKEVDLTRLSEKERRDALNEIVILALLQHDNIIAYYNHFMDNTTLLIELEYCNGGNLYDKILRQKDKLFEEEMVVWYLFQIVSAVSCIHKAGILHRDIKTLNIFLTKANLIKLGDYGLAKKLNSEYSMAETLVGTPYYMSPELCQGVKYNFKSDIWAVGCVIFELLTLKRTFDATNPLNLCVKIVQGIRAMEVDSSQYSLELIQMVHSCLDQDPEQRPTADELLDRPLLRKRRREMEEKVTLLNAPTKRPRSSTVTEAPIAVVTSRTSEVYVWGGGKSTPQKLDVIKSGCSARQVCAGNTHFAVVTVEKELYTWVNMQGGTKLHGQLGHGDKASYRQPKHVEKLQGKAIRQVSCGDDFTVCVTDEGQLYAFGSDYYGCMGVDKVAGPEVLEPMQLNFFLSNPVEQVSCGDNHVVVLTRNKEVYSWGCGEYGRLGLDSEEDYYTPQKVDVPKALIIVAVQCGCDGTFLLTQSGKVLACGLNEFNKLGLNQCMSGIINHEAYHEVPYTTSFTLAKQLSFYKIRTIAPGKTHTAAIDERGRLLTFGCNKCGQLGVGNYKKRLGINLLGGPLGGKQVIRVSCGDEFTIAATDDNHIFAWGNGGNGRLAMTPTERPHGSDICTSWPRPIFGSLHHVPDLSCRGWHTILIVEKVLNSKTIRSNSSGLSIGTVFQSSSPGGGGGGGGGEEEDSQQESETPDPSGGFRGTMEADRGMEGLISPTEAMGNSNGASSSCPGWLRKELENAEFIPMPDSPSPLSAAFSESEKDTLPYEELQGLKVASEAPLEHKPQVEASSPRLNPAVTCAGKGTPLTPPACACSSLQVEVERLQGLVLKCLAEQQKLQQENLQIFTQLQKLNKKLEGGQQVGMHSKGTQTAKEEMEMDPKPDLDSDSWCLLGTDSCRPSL
# Sequence of Sphingosine kinase 1 (Homo sapiens) (Q9NYA1 whole entry): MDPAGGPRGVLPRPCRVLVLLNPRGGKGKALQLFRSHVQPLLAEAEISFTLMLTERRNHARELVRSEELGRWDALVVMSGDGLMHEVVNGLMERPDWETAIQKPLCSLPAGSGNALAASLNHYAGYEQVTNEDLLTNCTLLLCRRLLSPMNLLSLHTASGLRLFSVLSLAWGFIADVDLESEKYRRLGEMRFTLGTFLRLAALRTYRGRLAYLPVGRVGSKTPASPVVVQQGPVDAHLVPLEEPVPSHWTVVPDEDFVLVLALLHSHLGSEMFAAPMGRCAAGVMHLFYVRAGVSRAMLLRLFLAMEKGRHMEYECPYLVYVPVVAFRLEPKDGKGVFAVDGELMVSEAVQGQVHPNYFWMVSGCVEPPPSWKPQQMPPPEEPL
compound,measurement,setting,value
COc1cc(Nc2ncc(-c3ccccc3)o2)cc(OC)c1,inhibition,[1],2.45%
same,inhibition,[2],-0.24%
same,inhibition,[3],-0.57%
same,inhibition,[4],3.79%
same,inhibition,[5],3.91%
same,inhibition,[6],2.7%
same,inhibition,[7],4.19%
same,inhibition,[8],4.63%
same,inhibition,[9],7.8%
same,inhibition,[10],12.6%
same,inhibition,[11],10.9%
same,inhibition,[12],1.83%
same,inhibition,[13],4.11%
same,inhibition,[14],5.36%
same,inhibition,[15],5.95%
same,inhibition,[16],3.13%
same,inhibition,[17],1.56%
same,inhibition,[18],3.14%
same,inhibition,[19],5.01%
same,inhibition,[20],10.4%
